Laboratory results: PubChem BioAssay AID602233 (National Center for Advancing Translational Sciences (NCATS), 2012)
The whole screen tested about 380,000 compounds, of which about 170 (0.045%) were called active. Calls come from the whole dose curve; as a rule, active = well fitted inhibition curve with a large enough effect; inconclusive = small, poorly fitted or top-dose-only effect; inactive = no such curve, though single readings can be large or run the other way. What follows is part of a selection rich in actives, with near analogues and random picks from the rest.

Target: Phosphoglycerate kinase, glycosomal (Trypanosoma brucei brucei) (UniProt P07378)
Experiment: qHTS Assay to Find Inhibitors of Phosphoglycerate Kinase; note: nearly all actives have a fitted effect of over 60% in size
Conditions: PGK/GAPDH coupled, Kinase-Glo luminescence, 60 min; series mostly up to 57.5 µM; activity change, negative = inhibition: at the top concentration
From the text: Several species of the Trypanosomatidae family of parasitic protozoans cause a spectrum of diseases throughout the tropical and subtropical world. Sleeping sickness, caused by two subspecies of Trypanosoma brucei, is endemic to areas of sub-Saharan Africa, while Chagas disease, a manifestation of Trypanosoma cruzi infection, is prevalent throughout Central and South America. In addition, many species of Leishmania are responsible for a range of cutaneous and visceral diseases, causing ulcers, destructive lesions and kalaazar, a lethal infection of the viscera. Collectively, these organisms infect 30 million people worldwide (~500 million live in endemic areas), and account for ~130,000 deaths annually. Given their debilitating and prevalent nature, trypanosomatid parasites impose a heavy medical, economic and social burden on entire populations, primarily in the developing world. The problem is further exacerbated by the fact that existing treatments have progressed little in the past 50 years, and current drugs show high toxicity and poor efficacy. […] Blood-stream stages of T. brucei are entirely dependent on glycolysis as a source of ATP, and the tricarboxylic acid cycle and oxidative phosphorylation are both repressed. Glycolysis in axenically cultured T. cruzi, representing the intracellular pathogenic stage, is also essential for these parasites. […] Previous studies have shown that the glycolytic enzyme, phosphoglycerate kinase (PGK), is a viable target for drugs to kill these parasites. […] NIH Molecular Libraries Probe Production Network [MLPCN] NIH Chemical Genomics Center [NCGC] MLPCN Grant: R03 MH093212 PI Name: Malcolm Walkinshaw, University of Edinburgh
3ul of substrate/PGK buffer (columns 1,2,5-48) are dispensed into Greiner white solid bottom 1536-well assay plates; columns 3-4 receive only TEA buffer as 0x PGK controls. Compounds are then transferred via Kalypsys pin tool equipped with 1536-pin array (10nl slotted pins, V&P Scientific, San Diego, CA). Following addition of compound, 1ul of GAPDH (100nM final concentration, all columns) is added to initiate the reaction (this upstream coupling enzyme is necessary for in-well production of PGK substrate, 1,3-bisphosphoglycerate (1,3-BPG), which is unstable and not commercially available). The plates are then incubated at room temperature for 60 minutes. Kinase-Glo Plus reagent is added (2ul) and plates incubated for 10 minutes, before being transferred to a ViewLux high-throughput CCD imager (PerkinElmer) wherein single end-point measurements of luminescence are acquired using a clear filter. All reagents are diluted in an assay buffer consisting of 100mM TEA (pH 7.6), 5mM MgCl2 and 0.01% Tween-20.
% is set by controls: 0 for no effect and ±100 for the full control effect; potency is the fitted concentration of half-maximal effect.

Sequence of Phosphoglycerate kinase, glycosomal (Trypanosoma brucei brucei) (P07378 whole entry, looked up): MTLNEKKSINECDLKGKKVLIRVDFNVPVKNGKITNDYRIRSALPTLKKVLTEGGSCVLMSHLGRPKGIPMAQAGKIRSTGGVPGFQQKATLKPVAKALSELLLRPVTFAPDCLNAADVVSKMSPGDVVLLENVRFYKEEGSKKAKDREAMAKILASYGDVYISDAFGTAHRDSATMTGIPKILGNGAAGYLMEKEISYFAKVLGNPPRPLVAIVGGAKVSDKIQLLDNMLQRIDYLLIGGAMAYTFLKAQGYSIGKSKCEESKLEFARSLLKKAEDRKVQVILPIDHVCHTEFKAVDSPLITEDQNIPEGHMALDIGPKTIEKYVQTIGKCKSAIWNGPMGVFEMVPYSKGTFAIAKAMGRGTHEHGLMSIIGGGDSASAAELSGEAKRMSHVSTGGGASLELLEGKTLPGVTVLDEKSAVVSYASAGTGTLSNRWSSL

Activity change, negative = inhibition, inactive:
CCc1cccc(NC(=O)CN(c2ccc(C)c(C)c2)S(=O)(=O)c2ccsc2C(=O)OC)c1 -7.47%
Cc1ccc(CCNC(=O)c2nnc(Cc3cccc(F)c3)o2)cc1 -3.81%
CCCS(=O)(=O)c1ncc(Cl)c(C(=O)Nc2scc(-c3ccccc3)c2C(=O)OCC)n1 -0.928%
CCc1ccc(NC(=O)CCCc2nnc3n(CCCOC)c(=O)c4sccc4n23)cc1 2.03%
Cc1nn2c(=O)cc(COC(=O)c3ccccc3NC(=O)COc3ccccc3C)nc2s1 0.156%
O=C(NCCCO)C(=O)Nc1c2c(nn1-c1ccccc1)CSC2 13.6%
Cc1ccccc1CNC(=O)c1ccc(NC(=O)N2CCCCc3ccccc32)cc1 9.36%
CCc1ccccc1NC(=O)CSc1nnc(-c2ccccc2)c(-c2ccccc2)n1 9.96%
COc1ccc(C2=CC(c3ccccc3Cl)n3nc(-c4ccc(Cl)cc4)nc3N2)cc1 (stereo not drawn) 5.67%
CN1c2ccc(Cl)cc2-c2nc(SCC(=O)Nc3cc(F)ccc3F)ncc2S1(=O)=O -1.46%
O=C(Cn1c(=O)n(Cc2cccs2)c(=O)c2cccnc21)Nc1ccc(F)cc1 9.96%
O=C(CSc1ncc(CO)n1Cc1ccc(F)cc1)NCc1ccco1 -6.21%
O=C(Cn1cc(SCc2cccc(Cl)c2)c2ccccc21)N1CCCCC1 8.44%
Cc1ccc(Cn2c(=O)n(CCCC(=O)NCc3ccccc3Cl)c(=O)c3ccccc32)cc1 -2.7%
CCN(CC)S(=O)(=O)c1nnc(NC(=O)COc2ccccc2Cl)s1 -3.74%
COc1ccccc1CNC(=O)c1ccc(-n2c(C)cc3c2CCCC3)cc1 3.07%
CCOc1ccccc1NC(=O)Cn1c2ncccc2c(=O)n1-c1ccc(C)c(C)c1 -2.74%
COc1ccc2c(Sc3ccc(C)cc3)c(C(=O)NC(C)c3ccccc3)[nH]c2c1 (stereo not drawn) -15.5%
CCCCNc1ccc(-c2nc(-c3ccncc3)no2)cc1[N+](=O)[O-] -0.547%
CC1=C(c2ccc(Cl)cc2)S(=O)(=O)N=C1N1CCN(c2cc(C)ccc2C)CC1 -10.5%
CCCN(CCC)CCNC(=O)c1ccc2c(c1)NC(=O)C(CS(=O)(=O)Cc1cccc(Br)c1)N2 (stereo not drawn) -1.96%
O=C(CCC(=O)N1CC2CCCN2c2ccccc21)NCc1ccccc1Cl (stereo not drawn) -2.17%
Cc1nc2ccccn2c(=O)c1NC(=O)c1c(F)cccc1F -8.58%
COc1ccc(CCNS(=O)(=O)c2cc(-c3cc(C)no3)ccc2C)cc1OC 7.73%
CCCC(=O)Nc1cc(C(=O)NCc2ccc(OC)cc2)ccc1S(=O)(=O)c1ccc(Cl)cc1 3.14%
CC1=C(C(=O)OCC(C)C)C(c2ccc(OCc3ccccc3)cc2)N2C(=O)CCSC2=N1 (stereo not drawn) 10.3%
O=C(/C=C/c1cn(CC(O)CN2CCc3ccccc32)c2ccccc12)c1ccc(Br)cc1 (stereo not drawn) -0.876%
O=C(Nc1ccc(C(=O)OCc2cc(=O)n3nc(C4CC4)sc3n2)cc1)c1ccc(F)cc1 -0.294%
Cc1ccc(N(CC(=O)NCC(C)c2ccccc2)S(=O)(=O)N(C)C)cc1 (stereo not drawn) -4.73%
CCc1nnc2c3ccccc3nc(N3CCN(c4ccc(C)cc4C)CC3)n12 -2.29%
O=C(C1CCCN(S(=O)(=O)c2cccc3nonc23)C1)N1CCN(c2ccccc2F)CC1 (stereo not drawn) 0.227%
COc1ccc(SCc2cc(=O)c3ccc(C)c(C)c3[nH]2)cc1 -6.17%
Cc1ccc(-c2nc(Cn3c(=O)cc(-c4ccccc4)c4c(C)nn(C)c43)c(C)o2)cc1 -5.33%
CC(C)c1ccc(NC(=O)CN(C)S(=O)(=O)c2ccc3c(c2)c(=O)n(C)c(=O)n3C)cc1 3.59%
Cc1ccc2nc(-c3ccc(O)cc3)c(Nc3ccc4c(c3)OCO4)n2c1 0.889%
CC(C)Oc1ccc(CNC(=O)C2CCN(c3nc4ccccc4n(C)c3=O)CC2)cc1 3.34%
COc1cccc(C(=O)Nc2ccc(-c3cc(C(F)(F)F)nn3-c3ccccc3)cc2)c1 6.52%
Cc1ccccc1C(=O)Nc1nnc(S(=O)(=O)N(C)c2ccc(Cl)cc2)s1 -7.58%
O=C(COc1ccc(Cl)cc1)N(Cc1ccco1)Cc1ccco1 -6.16%

outcome, inactive:
Cc1ccc(-c2onc(C)c2C)cc1S(=O)(=O)Nc1ccccn1
Cc1ccc(C2CCN(C(=O)c3cnn(-c4ccccc4Cl)c3C3CCN(C(=O)OC(C)(C)C)CC3)C2)cc1 (stereo not drawn)
COc1ccccc1-c1noc(CSc2nnc(-c3ccccc3)n2-c2ccc(C)c(C)c2)n1
CCn1c2ccccc2c2nnc(SCC(=O)O)nc21
COc1cccc(NC(=O)c2ccc3nc(CCc4ccccc4)oc3c2)c1
Cn1c(=O)c2c(SCC(=O)N3CCc4ccccc43)nc(-c3ccc(Cl)cc3)nc2n(C)c1=O
Cc1ccc(-n2ncc3c(NCCCn4ccnc4)ncnc32)cc1Cl
CCc1cccc(-n2nnc(-c3nsc(NC(=O)c4ccc(C)cc4)n3)c2C)c1
Cc1c(Cl)cccc1NC(=O)C(=O)NCCc1csc2nc(-c3ccccc3F)nn12
CC(C)Cn1c(-c2ccc(S(=O)(=O)N3CCOCC3)cc2)csc1=Nc1cc(Cl)ccc1Cl
Oc1ccccc1-c1nc2ccc(Cl)cn2c1Nc1ccc2c(c1)OCCO2
CCOc1ccc(NC(=O)Cn2cc(C(=O)c3ccc(C)cc3)c(=O)c3cc4c(cc32)OCCO4)cc1
Cc1ccc(NC(=O)c2cn3c4c(ccc(Cl)c4c2=O)OC(C)C3)cc1C (stereo not drawn)

Potency, active:
Cc1c(CC(=O)N2CCN(C(=O)C3COc4ccccc4O3)CC2)c(=O)oc2c(O)c(O)ccc12 (stereo not drawn) 8.91 µM
